What all share (assay): PBM binding z-score (relative to random genomic background probes); higher = stronger binding; sequences stand for … in GC…GCGATTGACAGCGTAGAATGAAGG
Test [1] concerns FXR:RXRa (NR concentration 270 nM, RXRa partner concentration 90 nM). The procedure, abridged: (§1)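 Random background probes are the reference for binding z-scores. These scores derive from regression-normalized fluorescence on custom Agilent 4×180K protein-binding microarrays incubated 1 h with ligand-free nuclear receptor dimers. Binding was detected with antibodies against each partner (one per run).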

Test [2] has as its system LXRa:RXRa (NR concentration 270 nM, RXRa partner concentration 90 nM). The procedure, abridged: as §1
Test [3] deals with LXRa homodimer (NR concentration 270 nM). The essentials: as §1
For test [4], the system named is LXRb:RXRa (NR concentration 270 nM, RXRa partner concentration 90 nM). The essentials: as §1
For test [5], the system named is LXRb homodimer (NR concentration 270 nM). The procedure, abridged: as §1
Test [6] has as its system PPARa:RXRa (NR concentration 270 nM, RXRa partner concentration 90 nM). The procedure, abridged: as §1
Test [7] concerns PPARg:RXRa (NR concentration 180 nM, RXRa partner concentration 90 nM). The essentials:
as §1

For test [8], the system named is PPARg:RXRa 270nM:90nM, anti-RXR (NR concentration 270 nM, RXRa partner concentration 90 nM). The procedure, abridged:
as §1

Test [9] deals with PPARg:RXRa 30nM:10nM, anti-RXR (NR concentration 30 nM, RXRa partner concentration 10 nM). The essentials:
as §1

In test [10] the test system is PPARg:RXRa 90nM:30nM, anti-RXR (NR concentration 90 nM, RXRa partner concentration 30 nM). The procedure, abridged:
as §1

Test [11] relates to PPARg:RXRa DBDmut IVT, anti-RXR (DBD mutation: RXRa K156A/R161A, NR concentration 270 nM, RXRa partner concentration 90 nM). The procedure, abridged:
as §1

Test [12] relates to PPARg:RXRa IVT, anti-PPARg (NR concentration 270 nM, RXRa partner concentration 90 nM). The procedure, abridged:
as §1

The test system of test [13] is PPARg DBDmut:RXRa IVT, anti-PPARg (DBD mutation: PPARg1 K132A/R137A, NR concentration 270 nM, RXRa partner concentration 90 nM). The essentials: as §1
The test system of test [14] is PPARg DBDmut IVT, anti-PPARg (DBD mutation: PPARg1 K132A/R137A, NR concentration 270 nM). The essentials:
as §1

Test [15] relates to PPARg homodimer (NR concentration 180 nM). The procedure, abridged: as §1
Test [16] deals with PXR:RXRa (NR concentration 270 nM, RXRa partner concentration 90 nM). The procedure, abridged:
as §1

Test [17] relates to PXR homodimer (NR concentration 270 nM). The procedure, abridged: as §1
The subject of test [18] is RARa:RXR (NR concentration 270 nM, RXRa partner concentration 90 nM). The essentials:
as §1

The subject of test [19] is RARa homodimer (NR concentration 270 nM). The essentials: as §1
Test [20] concerns RARb:RXRa (NR concentration 270 nM, RXRa partner concentration 90 nM). The essentials: as §1

Regarding GCAAGTTGGTCAGTAAAAGGTCACACACCGGTCG, the PBM binding z-score is 3.28 in test [1]; 4.29 in test [2]; 4.58 in test [3]; 4.17 in test [4]; 0.833 in test [5]; 4.62 in test [6]. Moreover, the PBM binding z-score in test [7] came out at 3.08; in test [8], 4.43; in test [9], 2.58; in test [10], 3.92; in test [11], 1.27; in [12], 2.7. Also, the PBM binding z-score in [13] is 0.611; in test [14], 0.159; in test [15], 4.55; in test [16], 5.2; in test [17], 1.01; in test [18], 5.84. Moreover, the PBM binding z-score in [19] was found to be 1.75; in test [20] it was 4.17.

On to CCTACTGGGCCACGAAAGGTCAATGATTCAGTGA, for which the PBM binding z-score in [1] is 3.22; in test [2], 4.61; in test [3], 2.93; in [4], 3.95; in test [5], -0.0572; in test [6], 4.44. Moreover, the PBM binding z-score in [7] turned out to be 4.52; in test [8], 4.6; in test [9], 1.66; in test [10] it was 3.59; in [11], 5.81; in test [12], 6.07. For the same sequence, the PBM binding z-score in test [13] is 0.295; in test [14] it was -0.781; in test [15], 2.45; in test [16], 4.54; in [17], 0.206; in test [18] it was 4.68. Moreover, the results for the PBM binding z-score in test [19] and in [20] were 0.747 and 4.09, respectively.

Turning to ACTATTAGTTGAGACGAGGGCAGCCGATAGGTTG, the PBM binding z-score in test [1] is 0.474; in test [2], -0.24; in [3], -0.315; in test [4], -0.195; in test [5], 0.184; in test [6], -0.0872. In addition, the PBM binding z-score in [7] was 0.689; in [8], -0.013; in test [9], 0.136; in test [10], -0.0374; in [11] it was 0.368; in test [12], 0.416. In addition, the PBM binding z-score was 0.598 in test [13]; 0.645 in test [14]; 0.479 in test [15]; 0.456 in [16]; -0.0477 in [17]; 0.335 in test [18]. The PBM binding z-score worked out at 0.445 in test [19] and 0.854 in test [20].

Turning to CGTCAAAGTTCAACTATGGTAACGTAAAGCACGC, the PBM binding z-score came out at 6.59 in test [1]; 6.03 in test [2]; 3.91 in [3]; 4.34 in test [4]; 2.3 in [5]; 4.97 in test [6]. Besides, the PBM binding z-score in test [7] was determined as 4.9; in test [8], 5.62; in test [9], 2.24; in [10], 4.52; in [11], 0.569; in test [12] it was 1.9. Moreover, the PBM binding z-score in test [13] was determined as 1.06; in test [14], 1.31; in test [15] it was 3.74; in [16], 4.94; in [17], 4.27; in test [18], 4.14. For the same sequence, the PBM binding z-score is 2.09 in [19] and 5.33 in test [20].

For CCGACTGGGGCAAGTTTACCATAACGCACAGCCA, the PBM binding z-score in [1] is -0.129; in test [2] it was 0.0135; in [3], 0.16; in [4] it was 0.0377; in [5] it was -0.603; in [6], 0.536. For the same sequence, the PBM binding z-score in test [7] is 0.987; in [8], 0.774; in [9] it was -0.288; in [10] it was 0.451; in [11], 3.19; in test [12], 2.78. The PBM binding z-score in test [13] is -0.473; in [14] it was -0.469; in test [15] it was 0.332; in test [16] it was -0.0221; in test [17], 0.029; in test [18], 0.0414. In addition, the values for the PBM binding z-score in test [19] and in [20] were 0.4 and 1.02, respectively.

CGAACTACGTCATTGACAGGACAGTGAATAGTAA: the PBM binding z-score is -0.386 in [1]; -0.38 in test [2]; -0.195 in test [3]; -0.327 in [4]; -0.182 in [5]; -0.47 in [6]. The PBM binding z-score in test [7] is 0.307; in [8], -0.251; in test [9] it was -0.294; in test [10] it was -0.164; in test [11], -0.246; in [12], -0.155. The PBM binding z-score was 0.611 in [13]; 0.69 in test [14]; 0.0858 in test [15]; -0.217 in [16]; 0.0481 in test [17]; -0.22 in test [18]. The PBM binding z-score was 0.592 in test [19] and -0.0589 in test [20].

Consider TCATATTGGTAAAAGGTGAAAGTCGGTGTGGTAA, for which the PBM binding z-score in test [1] turned out to be 1.65; in test [2], 1.92; in [3] it was 0.474; in test [4] it was 2.06; in [5] it was 0.291; in [6] it was 3.73. For the same sequence, the PBM binding z-score in test [7] worked out at 3.98; in test [8], 5.67; in [9] it was 5.38; in test [10] it was 6.18; in test [11], 2.97; in test [12], 2.77. Also, the PBM binding z-score turned out to be 1.12 in test [13]; 2.43 in test [14]; 2.62 in test [15]; 1.43 in test [16]; 0.68 in [17]; 2.1 in [18]. Also, the values for the PBM binding z-score in [19] and in [20] were 2.36 and 2.01, respectively.

Values taken from the supplement of paper PMC6555819.
